# ALR H2O2 inh: human ALR oxidase inhibition via reduced H2O2. P55789. purified ALR, DTT oxidation, H2O2 HRP-luminol luminescence. inhibition, % (concentration not given with the values). 290,000 tested, 3.8% active;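 active means mean replicate inhibition above about 79%, with every replicate also reaching it, limit read from the data; inconclusive means only one of the two criteria met; inactive means mean below limit and not every replicate reaching it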
# HDAC3 inhib: human HDAC3 inhibition | O15379 | recombinant HDAC3, fluorogenic peptide/trypsin coupled, fluorescence | inhibition, % at 8.3 µM | 320,000 tested, 0.15% active; in the data active means inhibition above about 26%, passing the limit was not always enough; inconclusive means no clear call, values can overlap the other calls
# NPR1 activator: GC-A (human) enzyme activation. HEK293 GC-A cells, cGMP TR-FRET, EC30 ANP; 0% at EC30 ANP, 100% saturating ANP. activation, % at 10 µM. 370,000 tested, 0.14% active; in the data active means activation above about 40%
# Target sequence (P16066 whole entry, looked up): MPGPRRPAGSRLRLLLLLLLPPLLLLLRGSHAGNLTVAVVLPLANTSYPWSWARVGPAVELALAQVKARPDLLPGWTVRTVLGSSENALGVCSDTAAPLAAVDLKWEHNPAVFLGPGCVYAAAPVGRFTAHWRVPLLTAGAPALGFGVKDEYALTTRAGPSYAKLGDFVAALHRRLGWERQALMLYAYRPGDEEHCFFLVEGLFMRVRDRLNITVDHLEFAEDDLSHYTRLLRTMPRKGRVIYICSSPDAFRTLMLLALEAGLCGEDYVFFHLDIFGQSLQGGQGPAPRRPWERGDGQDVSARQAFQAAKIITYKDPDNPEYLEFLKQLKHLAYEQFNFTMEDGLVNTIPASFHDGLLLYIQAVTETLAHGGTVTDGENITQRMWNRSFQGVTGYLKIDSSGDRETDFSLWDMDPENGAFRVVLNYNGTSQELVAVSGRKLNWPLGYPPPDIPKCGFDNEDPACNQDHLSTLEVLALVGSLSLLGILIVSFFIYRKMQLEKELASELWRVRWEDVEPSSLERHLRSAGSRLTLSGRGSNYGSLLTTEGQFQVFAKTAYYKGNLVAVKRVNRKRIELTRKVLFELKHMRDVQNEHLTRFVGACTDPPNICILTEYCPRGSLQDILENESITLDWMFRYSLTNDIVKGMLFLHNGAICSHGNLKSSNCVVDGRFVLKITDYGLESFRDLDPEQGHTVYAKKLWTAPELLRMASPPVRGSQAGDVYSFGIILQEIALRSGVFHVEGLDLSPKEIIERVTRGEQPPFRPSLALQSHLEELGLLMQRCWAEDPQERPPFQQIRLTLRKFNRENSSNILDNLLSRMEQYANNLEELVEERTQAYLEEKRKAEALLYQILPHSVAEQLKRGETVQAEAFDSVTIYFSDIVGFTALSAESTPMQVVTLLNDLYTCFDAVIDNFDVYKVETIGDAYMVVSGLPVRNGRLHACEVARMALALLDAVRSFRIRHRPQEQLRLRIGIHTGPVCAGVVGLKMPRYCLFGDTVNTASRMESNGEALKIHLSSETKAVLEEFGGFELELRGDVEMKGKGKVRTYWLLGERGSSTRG
# GC-B act: GC-B (human) receptor activation; activation, % at 10 µM; 370,000 tested, 0.11% active; HEK293-GC-B cells, CNP EC30, cGMP TR-FRET; 0% at EC30 CNP, 100% saturating CNP; P20594; AID 1920062;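 active means activation at 10 µM reaching about 35% in either raw or pattern-adjusted values, limit read from the data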
# Numbers without * were called inactive; ? = inconclusive; nt = no result given. Shown is part of a subset that was picked to be rich in hits.
SMILES,ALR H2O2 inh,HDAC3 inhib,NPR1 activator,GC-B act
Cc1ccc(NC(=O)C2CCCN(S(=O)(=O)c3cnc[nH]3)C2)cc1F (stereo not given),10,1,-3,-10
COc1ccc(N2CCN(C(c3cccs3)C(C)NS(=O)(=O)c3ccccc3)CC2)cc1 (stereo not given),18,7,-4,-1
Cc1ccnc(NC(=O)C2CC(=O)N(c3ccc4c(c3)OCCO4)C2)c1 (stereo not given),0,-3,-1,-1
O=C(NNC(=O)C1CCCN(S(=O)(=O)c2cccc(F)c2)C1)C1CC1 (stereo not given),-6,-3,3,6
COc1cccc(N2CCN(c3nc(C)cc(C)c3C#N)CC2)c1,86*,9,-5,-1
COc1ccc(N2Cc3cccc(C(=O)NC(C)CCc4ccco4)c3C2=O)cc1 (stereo not given),98*,-2,-2,-4
O=C(COc1ccccc1)Nc1cccc(-c2nn[nH]n2)c1,99*,2,3,-6
CCOC(=O)CC(=O)CSCC(=O)Nc1ccc(C)cc1,100*,2,2,-1
C=CCc1cc(C)ccc1OCC(O)CN1CCN(c2ccccc2)CC1 (stereo not given),26,2,7,1
COc1cccc(N2CCN(c3c4c(nc5ncnn35)CCC4)CC2)c1,98*,3,-3,-5
Cc1ccc(S(=O)(=O)NC(=O)Nc2ccc(N(C)C)cc2)cc1,86*,5,-78,6
OCCNCc1c(OCc2ccc(Cl)cc2)ccc2ccccc12,-14,5,-51,-16
Cc1ccc(C)c(-n2c(-c3csc(C)c3C)n[nH]c2=S)c1,89*,2,-5,-1
CCCC(=O)Nc1ccc(C(=O)n2nnc3ccccc32)cc1,0,75*,-1,0
O=C(CN1CCOc2ccccc21)NCc1ccco1,51,-4,-1,-2
Cc1ccc(-c2nc3ncccn3c2Nc2ccccc2C)o1,98*,2,5,-2
COc1c(F)c(F)c(C(=O)O)c(Nc2ccc(C)cc2C)c1F,97*,0,5,-4
CCn1nc([N+](=O)[O-])c2c(-c3nc4ccccc4o3)c(N)n(CCCOC)c2c1=O,57,-10,46*,5
Cc1nn(C)cc1S(=O)(=O)N1CCCCC1C (stereo not given),2,2,3,3
CCn1c(SCC(=O)Nc2ccc(C)cc2)nc2sc3c(c2c1=O)CCN(C)C3,99*,3,6,-4
COc1cccc2c(SCC(=O)N/N=C/c3ccccc3)cc(C)nc12,99*,-1,4,-14
CC1(C)Nc2ccc(O)cc2-c2c1ssc2=S,99*,1,3,-7
O=C(CSc1nc2c(c(=O)n1-c1ccc(Br)cc1)SCC2)Nc1nccs1,99*,-4,-7,1
O=C(Nc1ccc(F)cc1)c1nc(S(=O)(=O)Cc2ccccc2)ncc1Cl,0,-2,42*,14
O=C(OCCc1ccccc1)c1cc(O)c(O)c(O)c1,99*,3,0,-1
SMILES,ALR H2O2 inh,HDAC3 inhib,NPR1 activator,GC-B act
CCNC(=O)Nc1cc(OC)c(OC)cc1C(=O)O,-9,-17,1,-1
Cc1cc(NS(=O)(=O)c2ccc(NC(=O)CSc3nc4ncc(Cl)cc4[nH]3)cc2)nc(C)n1,100*,5,4,5
CCN(CC)CCNS(=O)(=O)c1ccc(C(=O)NN)cc1,98*,1,4,2
COc1cccc(CN2CCNC(=O)C2CC(=O)NCCCN2CCCC2=O)c1 (stereo not given),-57,1,9,-1
CC(=O)NS(=O)(=O)c1ccc(NC(=O)c2cc(-c3ccc(C)c(C)c3)nc3ccccc23)cc1,97*,-1,-2,-6
N#Cc1cnn(-c2ccccc2)c1NC(=O)CN1CCN(c2ccccc2)CC1,97*,-15,-1,-3
Cc1csc(NC(=O)CSc2nccn2C)n1,96*,-12,0,1
COc1ccc(-n2c(SCC(=O)Nc3nccs3)nc3sc4c(c3c2=O)CCN(C)C4)cc1,99*,5,7,2
Oc1ccc(Cl)cc1CNc1cnc2ccccc2c1,27,-2,-32,-19
CCc1cccc(OCC2Cn3c(nc4c3c(=O)[nH]c(=O)n4C)O2)c1 (stereo not given),-5,1,-8,-16
COc1ccc(CN(C)C(=O)CCN=C2NS(=O)(=O)c3ccccc32)c(OC)c1,-10,-5,1,4
CCOC(=O)/C=C1/SCC(=O)N1CCOc1cccc(Br)c1,nt,nt,12,8
Cc1ccccc1CNC(=O)C(=O)NCC1OCCCN1S(=O)(=O)c1cccs1 (stereo not given),-2,-4,-4,0
O=C1/C(=C/c2ccc(N3CCCC3)cc2)NC(=S)N1C1CC1,97*,9,9,1
O=C(CN1CCN(c2ccc(O)cc2)CC1)Nc1cc(S(=O)(=O)N2CCCC2)ccc1Cl,90*,7,-3,1
O=C(NC1CCCC1)C1CCCN1S(=O)(=O)c1cccc2cccnc12 (stereo not given),89*,5,6,-4
O=c1[nH]cnc(O)c1C(c1ccc([N+](=O)[O-])cc1)c1c(O)nc[nH]c1=O,-2,-1,-2,2
Cc1ccc2c(c1)c(C)c(C)n2CC(O)CN1CCCCC1C (stereo not given),95*,-10,-9,-10
Cc1ccc(OCCC(=O)OCC(=O)c2ccc3c(c2)NC(=O)CO3)cc1,0,1,3,7
CCS(=O)(=O)NC(C)C(c1cccs1)N1CCN(c2ccc(OC)cc2)CC1 (stereo not given),99*,3,5,2
CS(=O)(=O)N1CCc2cc(-c3csc(NC(=O)C(c4ccccc4)c4ccccc4)n3)ccc21,2,8,-3,-10
Cc1noc2c1C(c1ccc(N(C)C)cc1)C1=C(CC(C)(C)CC1=O)N2 (stereo not given),98*,1,1,-2
COCCNC(=O)/C(C#N)=C/c1ccc(OC(=O)c2cccs2)c(OC)c1,nt,nt,-4,1
CCC(O)CNC(=O)CCc1nnc(C2(c3ccc(Cl)cc3)CCC2)o1 (stereo not given),-12,-8,1,-1
COC(=O)Cc1nnc(SCC(=O)Nc2ccccc2)c2ccccc12,98*,9,15,13
SMILES,ALR H2O2 inh,HDAC3 inhib,NPR1 activator,GC-B act
Cc1ccc(S(=O)(=O)Nc2cc(C)c(O)cc2C)cc1,98*,2,1,-1
COC(=O)c1ccc(-c2nc(O)c(C)s2)cc1,1,6,-1,1
O=C(O)CCC(=O)c1ccc2ccc3cccc4ccc1c2c34,87*,-5,3,-9
C/C(=N\NS(=O)(=O)c1ccc([N+](=O)[O-])cc1)c1cccs1,62,2,3,5
O=C(Nc1ccccc1SC(=O)c1ccccc1)c1ccccc1,nt,nt,7,9
COc1ccccc1CNC(=S)Nc1ccc2nc(N3CCN(C)CC3)cc(C)c2c1,0,1,1,-3
CCCCNC(=O)CS(=O)Cc1nc(-c2cccc(Cl)c2)oc1C (stereo not given),100*,0,-1,-7
COC(=O)c1ccc(-c2nc3cc(Cl)c(N)cc3s2)cc1,-52,0,51*,12
CCN(CC)S(=O)(=O)c1cccc(-c2n[nH]c(=S)n2/N=C/c2ccc(OC)cc2)c1,nt,?,-2,-4
O=C(Nc1nc2ccc(S(=O)(=O)N3CCOCC3)cc2s1)c1cccs1,-3,-8,-1,2
Cc1cccc(C)c1NC(=O)C1(C)CN(S(C)(=O)=O)CC(=O)N1CCc1ccccc1F (stereo not given),nt,nt,-1,7

# Compound activity from PubChem BioAssay.
